Here are results for 40 molecules from PubChem BioAssay (Tox21).

Records with an inconclusive call do not appear. Entries that show only a call come without a potency. Activity calls are given as the source filed them. Calls come from the whole dose curve; as a rule, active = well fitted inhibition curve with a large enough effect in the signal ratio in the repeat runs (not every such curve was filed as active); inconclusive = weak or mixed curves, or effect the other way; inactive = flat fitted curve, though single readings scatter; the % refers to the signal ratio.
Potency is the fitted concentration of half-maximal effect.

This experiment can be described thus: cAMP Responsive Elements (CRE) small molecule antagonists, cell-based qHTS assay (AID 1963591). The conditions noted are these: CRE-bla HEK293T, beta-lactamase FRET ratio; series mostly up to 92.4 µM. The text has this:
U.S. Tox21 Program National Center for Advancing Translational Sciences [NCATS] Division of Preclinical Innovation [DPI] U.S. Environmental Protection Agency [EPA] National Institutes of Environmental Health Sciences [NIEHS] National Toxicology Program [NTP] U.S. Food and Drug Administration [FDA] Tox21 Assay Overview: CREB (cyclic-AMP Responsive Element Binding Protein) is a cellular transcription factor. It binds to certain DNA sequences called cAMP Responsive Elements (CRE) and regulates the transcription of the genes. […] This cell line can be used to find agonists/antagonists of the cyclic AMP signaling pathway. The activation of the report gene under culture conditions can be detected by fluorescence intensity. This cell line has been used to screen the Tox21 10K compound library to […].
Tox21 Assay Protocol Summary: CRE-bla Hek 293T cells were suspended in assay medium (DMEM containing 10% dialyzed FBS, 0.1 mM NEAA, 1 mM sodium pyruvate and 25 mM HEPES) and dispensed at 2,000 cells/4 uL /well into 1536-well black wall/clear bottom plates using a Multidrop Combi (ThermoFisher Scientific, Waltham, MA) dispenser. After the assay plates were incubated at 37 C/5% CO2 for 18 hrs, 23 nL of compounds dissolved in DMSO, positive controls or DMSO only was transferred to the assay plate by a pintool workstation (Kalypsys, San Diego, CA), followed by addition of 1 […] uL of 1.25uM NKH477 (0.25 uM as final concentration) in assay medium using a Flying Reagent Dispenser (Aurora Discovery, San Diego, CA). The plates were incubated at 37 C and 5% CO2 for 3 hrs. Then 1 uL of LiveBLAzer B/G FRET substrate (Invitrogen, Carlsbad, CA) was added to each well using Bioraptr Flying Reagent Dispenser (FRD, Aurora Discovery, San Diego, CA). The plates were incubated at room temperature for 2 h.
For orientation: Quantitative high-throughput screening tests each substance at several concentrations.
Regarding `COc1ccccc1N1CCNCC1`, the Potency result is “inactive”.
For `CN1CCN(C(=O)O[C@H]2c3nccnc3C(=O)N2c2ccc(Cl)cn2)CC1`, the Potency result was “inactive”.
Take `CCN[C@@H](C)Cc1ccccc1`: the Potency result is “inactive”.
In the case of `N=C(N)[Se]`, the Potency result is “inactive”.
In the case of `Clc1ccccc1` it was “inactive”; in that of `CC(C)CC#N`, “inactive”; in that of `ClCCCN1CCN(c2cccc(Cl)c2)CC1`, “inactive”.
With `CC(Cl)(Cl)Cl`, the Potency entry was “inactive”.
Turning to `NCCCNCCCN`, the Potency result was “inactive”.
Next, `C[C@H](N)[C@H](O)c1ccc(O)c(O)c1`: “inactive”; `Cc1cccc2sc3nncn3c12`: “inactive”.
For the molecule `CC(=O)NC1CCSC1=O` (stereo not given), the Potency entry was “inactive”.
On to `O=C1C[C@@H]2OCC=C3CN4CC[C@]56c7ccccc7N1[C@H]5[C@H]2[C@H]3C[C@H]46`, for which the Potency result is “inactive”.
As to `ClCCCCBr`, the Potency result was “inactive”.
Consider `CSC1=N[C@@](C)(c2ccccc2)C(=O)N1Nc1ccccc1`, for which the Potency entry was “inactive”.
In the case of `CON(C)C(=O)Nc1ccc(Br)cc1` it was “inactive”; in that of `ClCc1ccc(Cl)cc1Cl`, “inactive”; in that of `CCOP(=O)(Sc1ccccc1)Sc1ccccc1`, “inactive”.
Next, `CN1C(=O)CN=C(c2ccccc2)c2cc([N+](=O)[O-])ccc21`: “inactive”; `c1ccc(Nc2ccc(Nc3ccccc3)cc2)cc1`: “inactive”.
With `CCOP(=S)(OCC)Oc1ccc(Cl)cc1Cl`, the Potency result was “inactive”.
`CC(c1ccccc1)(c1ccc(O)cc1)c1ccc(O)cc1`: the Potency result was “inactive”.
In the case of `CCCCN(CCCC)C(=S)[S-].CCCCN(CCCC)C(=S)[S-].[Zn+2]` it was 21.7 µM (active); in that of `NC(=O)c1ccc(N)nc1`, “inactive”.
In the case of `COP(=O)(OC)O/C(C)=C/C(=O)N(C)C`, the Potency entry was “inactive”.
As for `COc1ccc(Cc2nccc3cc(OC)c(OC)cc23)cc1OC`, the Potency result was “inactive”.
In the case of `CC1CN1P(=O)(N1CC1C)N1CC1C` (stereo not given) it was “inactive”; in that of `CCN(CC)C(=O)N[C@@H]1C=C2c3cccc4[nH]cc(c34)C[C@@H]2N(C)C1`, “inactive”.
For the molecule `CCCCCCCCCC[N+](C)(C)CCCCCCCCCC`, the Potency was 43.3 µM (active).
In the case of `O=C(CBr)c1ccccc1` it was “inactive”.
Take `CCOC(=O)OC1=C(c2cc(C)ccc2C)C(=O)NC12CCC(OC)CC2` (stereo not given): the Potency entry is “inactive”.
In the case of `CCc1cc(OC)c(C[C@H](C)N)cc1OC`, the Potency result is “inactive”.
Regarding `CN(C)CCN(C)C`, the Potency result is “inactive”.
As to `CC(C)C(Nc1ccc(C(F)(F)F)cc1Cl)C(=O)OC(C#N)c1cccc(Oc2ccccc2)c1` (stereo not given), the Potency entry is “inactive”.
Turning to `CCCCP(CCCC)CCCC`, the Potency result is “inactive”.
In the case of `CN[C@@H](C)[C@H](O)c1ccccc1` it was “inactive”; in that of `CNC(=O)/C=C(\C)OP(=O)(OC)OC`, “inactive”.
On to `COC(=O)C1(O)c2ccccc2-c2ccccc21`, for which the Potency result is “inactive”.
On to `CCN(CC)CCc1c[nH]c2ccccc12`, for which the Potency entry is “inactive”.
For `O=C(Cl)c1ccc(Cl)cc1`, the Potency result is “inactive”.
